Screening data deposited in PubChem BioAssay by Broad Institute.
NSD2 inh = NSD2 histone methyltransferase inhibitors, primary screen, biochemical, AlphaScreen, single concentration, set 2; Histone-lysine N-methyltransferase NSD2 (Homo sapiens), O96028; NSD2 peptide methylation, 120 min; inhibition, % at 12.5 µM; actives 0.54% (n = 310,000); AID 743445, 2014; in the data active means inhibition above about 50%
rRNA inh HTS = reduced GFP signal of wild-type E. coli, primary screen, bacterial rRNA inhibitor project, GFP/RFP fluorescence, OD600, single point; E. coli WT GFP vs humanized-ribosome RFP mutants, 24 h; active compounds read low; DMSO median 0, no signal -100; actives 1.6% (n = 350,000); AID 720706, 2013; GFP signal change (wild-type ribosome), % (test concentration not listed);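 active means significant combined selectivity score with lowered wild-type GFP, culture density cut under 30%, mutant RFP and density less affected; inactive means any of these conditions unmet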
RAD52 anneal inh = RAD52 DNA annealing inhibitors, primary screen, biochemical, FRET, single point, set 2; DNA repair protein RAD52 homolog (Homo sapiens), P43351; inhibition, % at 18.7 µM; recombinant RAD52 DNA annealing, FRET fluorescence; actives 0.46% (n = 360,000);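 active means every replicate showing at least 50% inhibition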
Target sequence (P43351 whole entry, looked up): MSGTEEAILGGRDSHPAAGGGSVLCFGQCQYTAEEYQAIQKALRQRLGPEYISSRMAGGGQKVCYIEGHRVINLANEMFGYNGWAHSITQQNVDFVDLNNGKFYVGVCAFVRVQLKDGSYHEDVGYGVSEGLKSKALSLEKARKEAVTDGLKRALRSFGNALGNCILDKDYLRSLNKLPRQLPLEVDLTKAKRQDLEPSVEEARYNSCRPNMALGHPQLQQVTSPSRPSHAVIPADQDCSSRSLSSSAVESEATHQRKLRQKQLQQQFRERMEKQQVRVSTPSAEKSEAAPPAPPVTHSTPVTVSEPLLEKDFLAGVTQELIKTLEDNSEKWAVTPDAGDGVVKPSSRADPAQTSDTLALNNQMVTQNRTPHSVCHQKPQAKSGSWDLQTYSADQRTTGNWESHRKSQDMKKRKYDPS
AF4-AF9 inh = inhibitors of AF4 peptide binding to AF9, primary screen, biochemical, AlphaScreen, biotin-AF4 peptide, FLAG-AF9, single point | inhibition, % at 10 µM | actives 0.47% (n = 350,000);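 active means every replicate reaching a set inhibition limit, whatever the replicate mean, cut at about 25% in these data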;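 further: 0% = plate neutral control median and 100% = total signal loss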
CASP6 VEID inh = human caspase-6 inhibitors, primary screen, biochemical, VEID-R110 fluorescence, single point, set 2. actives 0.53% (n = 350,000). inhibition, % at 12.5 µM. P55212. purified caspase-6, Z-VEID-R110 cleavage fluorescence. AID 686996, 2013;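 active means mean inhibition across replicates at least about 35%, with every replicate also reaching that limit, limit read from the data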;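 further: 0% = median of neutral control wells and 100% = no fluorescence left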
RAD52 DNA ctr = DNA-binding compounds via dye displacement, dose response, artefact control for RAD52 inhibitor project, biochemical, fluorescence polarization, cherry-pick; shares compounds with RAD52 anneal inh; Salmon sperm DNA/acridine orange FP displacement; AC50, µM; actives 8% (n = 1,000); AID 652128, 2013;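 active means fitted half-maximal concentration for signal loss at or below twice the highest dose tested, in every separate run, actives reach about 64 µM in these data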
* marks the source's active call; other numbers are inactive results; i = inactive; ? = inconclusive; nt = not tested or not shown. An excerpt weighted towards active compounds, which were near 2.5% of everything screened.

SMILES	NSD2 inh	rRNA inh HTS	RAD52 anneal inh	AF4-AF9 inh	CASP6 VEID inh	RAD52 DNA ctr
CCCC#Cc1ccc(CC[C@H]2O[C@H]3CC[C@@H](CO)O[C@H]3C[C@H]2NS(=O)(=O)c2ccccc2)cc1	nt	nt	3	-1	2	nt
Cc1cc(NC(=O)CSCC(=O)N(C)Cc2ccc(Cl)c(Cl)c2)no1	0	-7	19	21	-190	nt
Cc1cc2cc(CNC(=O)NC3CCCCC3)ccc2n1C	nt	-4	66*	12	1	i
Cc1ccc(NC(=O)c2nc[nH]c2C(=O)Nc2ccccc2F)cc1	nt	7	-3	-6	-1	nt
O=C(C[C@H]1C=C[C@H](NC(=O)c2ccc(F)cc2)[C@@H](CO)O1)NCCc1ccncc1	nt	2	1	-3	1	nt
OC[C@@H]1CN(Cc2ccc3c(c2)OCO3)C[C@H](n2cnc3c(N4CCOCC4)ncnc32)O1	-1	-1	-11	1	1	nt
CCCC#Cc1ccc([C@H]2[C@@H](CO)N3C(=O)CN(C(=O)Nc4cccc(F)c4)C[C@H]23)cc1	nt	-13	-3	0	-1	nt
CC(C)NC(=O)Nc1ccc2c(c1)C(=O)N([C@H](C)CO)C[C@@H](C)[C@H](CN(C)C(=O)CCC(F)(F)F)OCCCC[C@@H](C)O2	nt	1	-1	-1	1	nt
O=C(CCn1nc(-c2ccc(Cl)cc2)ccc1=O)NCCCN1CCCCCC1	2	0	63*	nt	-55	i
COc1cc(/C=N/Nc2ccc(Cl)c(C(=O)O)c2)ccc1OC(=O)c1ccco1	5	-6	-23	0	3	nt
COc1ccc(Nc2c3c(nc4ccccc24)CCC3)cc1	8	-6	34	9	-3	nt
CCC(=O)NC1=C(NC(C)c2ccccc2)C(=O)c2ccccc2C1=O (centres undefined)	-3	nt	nt	nt	nt	nt
CCOC(=O)c1cnc2ccc(OC)cc2c1Nc1ccc(N2CCN(C)CC2)cc1	25	-10	88*	41*	-25	i
COc1ncccc1-c1cc2nc(NCCCN(C)C)n(C)c(=O)c2s1	7	-8	75*	4	-14	63µM*
CCCCCCCOC(=O)C[N+](C)(C)CCOC1CC2CCC1(C)C2(C)C (centres undefined)	3	-59	85*	13	-44	i
Cc1cccc(Cn2nc(C)c(NC(=O)c3ccc(F)cc3)c2C)c1	1	-9	6	-1	4	nt
Cc1nc2c(ccc3c2ccc2nc(C)sc23)s1	4	nt	nt	nt	nt	nt
CC(C)NC(=O)N1CC(c2ccccc2)C(c2ccc(Cl)cc2)=N1 (centres undefined)	0	-27	97*	9	1	i
CCCNC(=O)Nc1ccc2c(c1)OC[C@H](C)N(C(=O)CC)C[C@H](C)[C@@H](OC)CN(C)C2=O	nt	-1	15	-19	-4	nt
CN(C)CCCNc1nc2cc(-c3ccc4c(ccn4C)c3)sc2c(=O)n1C	12	7	96*	8	-114	i
CC(=O)Nc1cccc(N/C(N)=N/c2nc(C)cc(C)n2)c1	-4	10	57*	0	3	i
CC(=O)Nc1cc(-c2cccc(C(=O)NCCN(C)C)c2)cn2c(-c3cccc(C(F)(F)F)c3)cnc12	15	-59	86*	26*	-150	i
C[C@@H]1CCCCO[C@H](CN(C)C(=O)CCC(F)(F)F)[C@@H](C)CN([C@@H](C)CO)C(=O)c2cc(NC(=O)CCCCCC(=O)Nc3ccccc3N)ccc2O1	nt	-3	nt	nt	nt	nt
C/C(=N\NC(=O)c1nnn(-c2nonc2N)c1CN1CCC(C)CC1)c1ccc(Br)cc1	-4	1	72*	2	-2	i
COc1ccc(C2NCCc3c2[nH]c2ccccc32)cc1COc1ccc(F)cc1 (centres undefined)	7	-61	85*	?	-24	i
